From PubChem BioAssay (Tox21) come the findings set out here.

Records with an inconclusive call do not appear. Entries that show only a call come without a potency. The source made the active and inactive calls. The call rests on the fitted dose curve; in most records, active means well fitted cell-killing curve with a large enough effect in the repeat runs; inconclusive means weak or mixed curves, or effect the other way; inactive means no such curve, though single readings can be large or run the other way.
Potency means the concentration at half of the fitted maximal effect.

The assay can be described thus: qHTS assay to identify small molecule antagonists of the glucocorticoid receptor (GR) signaling pathway - cell viability counter screen (AID 720693). Further: nearly all actives have a fitted effect of over 55% in size. The settings on record: GR-bla HeLa viability, CellTiter-Glo luminescence, 18 h, with 5 nM dexamethasone present; series mostly up to 58.5 µM. From the text:
National Center for Advancing Translational Sciences [NCATS]
NIH Chemical Genomics Center [NCGC]
U.S. Environmental Protection Agency [EPA]
National Institutes of Environmental Health Sciences [NIEHS]
National Toxicology Program [NTP]
U.S. Food and Drug Administration [FDA]
The Glucocorticoid receptor (GR) is one of the members of the nuclear receptor family of ligand-dependent transcription factors. GR plays a critical role in carbohydrate, protein and lipid metabolisms and programmed cell death. CellSensor GR-bla HeLa cell line (Invitrogen) contains a beta-lactamase reporter gene under the control of the glucocorticoid response element stably integrated into HeLa cells, a cervical cancer cell line that expresses glucocorticoid receptor. The activation of the reporter gene under culture conditions can be detected by fluorescence intensity. This cell line has been used to screen the Tox21 10K compound library and to identify the compounds that inhibit the GR signaling. The cytotoxicity of the Tox21 compound library against the GR-bla HeLa cell line was tested in parallel by measuring the cell viability using CellTiter-Glo assay in the same wells.
Tox21 Assay Protocol Summary:
The GR-bla HeLa cells were dispensed at 1500 cells/5 ul/well in 1536-well black wall/clear bottom plates using a Multidrop Combi (ThermoFisher Scientific, Waltham, MA) dispenser. After the assay plates were incubated at a 37 C/5% CO2 incubator for 4 hours, 23 nL of compounds dissolved in DMSO, positive controls or DMSO only was transferred to the assay plate by a pintool station (Kalypsys, San Diego, CA), followed by addition of 1 uL of dexamethasone (5 nM, final concentration in the well). The plates were incubated at 37 C for 18 hours. After 1 uL of LiveBLAzerTM B/G FRET substrate was added using a Flying Reagent Dispenser (Aurora Discovery, San Diego, CA), the plates were incubated at room temperature (RT) for 2 hours, and fluorescence intensity was measured by an Envision plate reader (PerkinElmer, Shelton, CT). After measurement of bla assay, 3 ul CellTiter-Glo (Promega, Madison, WI) was added to measure the cytotoxicity and the plates were then incubated at RT for 30 min. The luminescence was measured using a ViewLux (Perkin Elmer) plate reader.
Consider `O=C1C2(Cl)C3(Cl)C4(Cl)C(Cl)(Cl)C5(Cl)C3(Cl)C1(Cl)C5(Cl)C24Cl` (stereo not given), for which the Potency is 24.1 µM (active). For `O=C(O)[C@H](O)[C@@H](O)C(=O)O`, the Potency entry is “inactive”. For `CC(=O)[O-].CC(=O)[O-].[Co+2]`, the Potency entry is “inactive”.

Take `O.O.O.O=C([O-])[C@H]([O-])[C@@H]([O-])C(=O)[O-].O=C([O-])[C@H]([O-])[C@@H]([O-])C(=O)[O-].[K+].[K+].[Sb+3].[Sb+3]`: the Potency entry was “inactive”. The value for `N#Cc1ccc(N(CC(N)=O)CC(F)(F)F)cc1C(F)(F)F` was “inactive”; that for `[O-][Cl+3]([O-])([O-])O` was “inactive”. On to `CCOP(=O)(OCC)Oc1cc(C)nc(C(C)C)n1`, for which the Potency result was “inactive”. The value for `CC1(C)[C@H](/C=C2\CCSC2=O)[C@@H]1C(=O)OCc1coc(Cc2ccccc2)c1` was “inactive”. Under `C#CCO` stands “inactive”; under `CCC(C)Br` (stereo not given), “inactive”. In the case of `CCC(C)Nc1c([N+](=O)[O-])cc(C(C)(C)C)cc1[N+](=O)[O-]` (stereo not given), the Potency entry was “inactive”. As for `[F][Sn]([c]1ccccc1)([c]1ccccc1)[c]1ccccc1`, the Potency was 0.977 µM (active).

As to `O=[N+]([O-])[O-].[Tl+]`, the Potency result was “inactive”. `CCCCN(CCCC)C(=S)[S-].CCCCN(CCCC)C(=S)[S-].[Ni+2]`: the Potency result is “inactive”. For `O=C(N[C@H]1N=C(c2ccccc2F)c2cccc3c2N(CC3)C1=O)c1cc2ccccc2[nH]1`, the Potency entry was “inactive”. For `CC(C)=CC1C(C(=O)OC(C#N)c2cccc(Oc3ccccc3)c2)C1(C)C` (stereo not given), the Potency entry is “inactive”.

With `CC1(C)C(C=C(Cl)Cl)C1C(=O)OC(C#N)c1ccc(F)c(Oc2ccccc2)c1` (stereo not given), the Potency entry is “inactive”. Turning to `CC(C)N(C(=O)SC/C(Cl)=C/Cl)C(C)C`, the Potency entry was “inactive”. The value for `CCN(CC)C(=S)S` was “inactive”. As for `CN(C)C(=S)SSC(=S)N(C)C`, the Potency result was “inactive”. Consider `N#CC(C#N)=NNc1cccc(Cl)c1`, for which the Potency is 6.92 µM (active). Under `Oc1cc(Cl)cc(Cl)c1` stands “inactive”; under `CC(C)c1c(CN(C)C(C)Cc2ccccc2)n(C)n(-c2ccccc2)c1=O` (stereo not given), “inactive”.

In the case of `CCN(CC)Cc1nccn1-c1ccc([N+](=O)[O-])cc1C(=O)c1ccccc1Cl`, the Potency entry was “inactive”. Turning to `ClSC(Cl)(Cl)Cl`, the Potency entry is “inactive”. For `Nc1nc(N)c(N)c(N)n1`, the Potency result is “inactive”. The value for `c1ccc(Nc2ccc(Nc3ccccc3)cc2)cc1` was “inactive”; that for `O=[N+]([O-])C(Br)Br` was “inactive”. In the case of `Cc1cnc2c(C(=O)O)c(Cl)ccc2c1`, the Potency entry was “inactive”. Under `CCN(CC)CCc1c[nH]c2ccccc12` stands “inactive”; under `[Cl-].[Cl-].[Sn+2]`, “inactive”; under `C[N+]1(C)[C@@H]2CC[C@H]1CC(OC(=O)C(CO)c1ccccc1)C2` (stereo not given in full), “inactive”.

Consider `COc1ccc2c(c1OC)C(=O)O[C@@H]2[C@H]1c2cc3c(cc2CCN1C)OCO3`, for which the Potency result was “inactive”.

For the compound `CN=C=O`, the Potency result was “inactive”. Under `CC(=O)[O][Sn]([c]1ccccc1)([c]1ccccc1)[c]1ccccc1` stands 0.871 µM (active); under `Brc1cccc(-c2ccccc2)c1`, “inactive”. In the case of `C[C@]12C/C(=C/O)C(=O)C[C@@H]1CC[C@@H]1[C@@H]2CC[C@@]2(C)[C@H]1CC[C@]2(C)O`, the Potency was 49.4 µM (active).

With `CSSC`, the Potency result was “inactive”. Under `CCCN` stands “inactive”; under `CNC(=O)/C=C(\C)OP(=O)(OC)OC`, “inactive”.
